FLuc modulator = firefly luciferase modulation, counter-screen for miR-21 project. P08659. purified FLuc, Km substrates, luminescence inhibition. Potency, µM (top dose mostly 57.5 µM), inactives show at the top dose activity change, negative = inhibition, hits mostly inhibitors. hit rate 6.9% among 360,000;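 note: plate controls were vehicle for no effect and reference inhibitor for full effect; nearly all actives have a fitted effect of over 55% in size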
Target sequence (P08659 whole entry, looked up): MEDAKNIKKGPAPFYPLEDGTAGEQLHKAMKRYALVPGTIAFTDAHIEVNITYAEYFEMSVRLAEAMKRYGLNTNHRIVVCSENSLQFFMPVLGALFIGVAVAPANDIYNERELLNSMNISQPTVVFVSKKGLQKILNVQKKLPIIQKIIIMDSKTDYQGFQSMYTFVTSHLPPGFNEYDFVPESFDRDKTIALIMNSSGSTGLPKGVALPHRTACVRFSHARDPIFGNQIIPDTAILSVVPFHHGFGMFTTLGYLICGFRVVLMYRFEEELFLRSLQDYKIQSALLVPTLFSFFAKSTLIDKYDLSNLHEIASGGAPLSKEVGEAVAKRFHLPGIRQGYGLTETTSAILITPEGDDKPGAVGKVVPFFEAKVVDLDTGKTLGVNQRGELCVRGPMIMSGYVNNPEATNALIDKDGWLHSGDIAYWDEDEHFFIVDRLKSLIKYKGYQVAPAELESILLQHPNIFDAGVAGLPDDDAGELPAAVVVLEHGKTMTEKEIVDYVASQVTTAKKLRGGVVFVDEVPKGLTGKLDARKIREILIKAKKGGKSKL
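Biochemical qHTS of compounds, final roughly 60 µM downward over six points, against 10 nM purified firefly luciferase using Km concentrations of substrates (10 uM D-luciferin, 10 uM ATP) in Tris acetate pH 7.5 buffer; luminescence output.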
NPC1 prom act = NPC1 promoter activation; Huh7 NPC1 promoter luciferase reporter, 24 h; Potency, µM (highest dose often 9.22 µM), for the others: at the top dose activation, actives largely listed as activators; hit rate 2.4% among 320,000; note: % of control where 0% means no effect; nearly all actives have a fitted effect of over 60% in size
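Cells: Huh7 expressing luciferase under the NPC1 promoter, 1500/well. Seeded 2 h, compound added, incubated 24 h at 37 °C. Luciferase reagent, 10 min ambient, then luminescence.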
SMN2 splice up = SMN2 splice variant enhancement | HEK293 SMN2-luciferase splicing reporter, luminescence, 30-36 h | Potency, µM (top dose mostly 46.1 µM), for the others: at the highest dose activity change, positive = activation, most hits filed as activators | hit rate 2.8% among 210,000 | AID 1458; note: % of control where 0% means no effect; nearly all actives have a fitted effect of over 55% in size
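HEK293 cells carry an SMN2 minigene-luciferase reporter in which exon 7 inclusion puts luciferase in frame. Cells were seeded at 2000 cells/well, attached for 10-12 hours, then exposed to compounds for 30-36 hours at 37C before ONE-Glo luminescence.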
KinaseGlo FLuc = counter-screen: inhibitors of Kinase-Glo firefly luciferase; Q27757; Kinase-Glo luciferase, ATP luminescence, 8 min; Potency, µM (highest dose often 38.3 µM), without a hit: top-dose activity change, negative = inhibition, hits mostly inhibitors; hit rate 0.28% among 200,000; AID 1379; note: % is set by controls: 0 for no effect and ±100 for the full control effect; nearly all actives have a fitted effect of over 60% in size
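Inhibition of Kinase-Glo luciferase light generation was assessed at 10 uM ATP in pH 7.2 imidazole buffer, with luminescence measured after eight minutes at ambient temperature.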
Rab9 prom act = activates the Rab9 promoter; Huh7 Rab9 promoter-luciferase reporter, luminescence, 24 h; Potency, µM (titrated, usually from 9.22 µM), without a hit: at the top dose activation, negative = inhibition, usual class: activators; hit rate 2.8% among 320,000; AID 485297; note: % of control where 0% means no effect; nearly all actives have a fitted effect of over 60% in size
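Quantitative HTS format; Huh7 Rab9-luciferase reporter cells (1500/well) receive compound 2 h post-plating, incubate 24 h at 37 °C, then get luciferase reagent for 10 min before luminescence reading.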
Starred values were filed as active, the others as inactive; ? = inconclusive; · = not tested or not shown; [ ] = dose if it differs, or a comment. An excerpt weighted towards active compounds, which were near 7.3% of everything screened. Calls come from the whole dose curve; as a rule, active = well fitted curve in the direction sought with a large enough effect; inconclusive = small, poorly fitted or top-dose-only effect, or another doubt; inactive = no such curve, though single readings can be large; an effect the other way counts as inactive or inconclusive. Potency is the fitted concentration of half-maximal effect.

SMILES	FLuc modulator	NPC1 prom act	SMN2 splice up	KinaseGlo FLuc	Rab9 prom act
CN(C)/C=C/C(=O)c1ccccc1	-4.1%	-0.4%	·	·	-1.5%
CN(Cc1cc(Br)cc(Br)c1N)C1CCCCC1	·	·	-12.0%	-3.0%	·
COc1ccc(C(=O)Nc2ccccc2-c2nc3ccccc3s2)cc1OC	-5.1%	·	-9.8%	·	·
CC(CCc1nc2ccccc2s1)(c1ccc(O)cc1)c1ccc(O)cc1	·	·	-7.3%[9.22 µM]	-3.4%[7.66 µM]	·
Cc1c(C(=O)Nc2nc3ccccc3[nH]2)oc2ccccc12	3.01µM*	?	10µM*	-5.8%	3.98µM*
N=c1n(CCN2CCCCC2)c2ccccc2n1CC(=O)c1ccc(Cl)c(Cl)c1	-5.0%	1.0%	·	·	1.3%
CN(C)c1ccc(Nc2nc3ccccc3n3nnnc23)cc1	6.75µM*	·	-8.5%	·	·
COc1ccc(OC)c(-c2cc(C(=O)N3CCN(c4ncccn4)CC3)c3ccccc3n2)c1	-2.0%	2.5%	-21.2%	-2.0%	9.3%
Cc1nc(CCN2C(=O)c3ccccc3C2=O)cs1	-4.0%	-3.4%	-14.0%	-6.4%	-1.6%
CCOc1ccc2oc(C(=O)NC(C)(C)CC)c(C)c2c1	16.9µM*	?	?	-0.7%	2.51µM*
COc1ccccc1NC(=O)/C=C1\NC(=O)CS1	-15.2%	-2.0%	22.0%	-22.8%	1.0%
CN(CCO)c1c2c(nc3cc(-c4cccc(F)c4)nn13)CCCC2	23.9µM*	3.55µM*	23.3%	3.1%	3.55µM*
CCn1c(CNC(=O)c2ccc(OC)cc2)nnc1SCC(=O)Nc1cccc(C)c1	-11.9%	·	2.3%	·	·
Cc1ccc(-n2nc(C)c3c(C)cc(=O)n(CC(=O)Nc4ccc(Br)cc4F)c32)cc1	6.6%	·	·	·	·
Cc1ccc(-c2cnc(NCc3c(F)cccc3Cl)n2C)cc1	?	·	-13.1%	·	·
O=C(CS(=O)(=O)c1cccc2nsnc12)NCc1ccccc1Cl	7.5%	·	·	·	·
CCOC(=O)C1CCN(c2c(Nc3ccc4c(c3)OCCO4)c(=O)c2=O)CC1	21.3µM*	10.6%	-9.3%	0.3%	17.5%
COC(=O)c1ccc(COC(=O)c2ccc(N(C)C)cc2)cc1	-15.0%	?	7.08µM*	1.3%	21.1%
Cc1c(Cl)cccc1NC(=O)CCN1C(=O)c2ccccc2Sc2ncccc21	-4.4%	·	·	·	·
Cn1c(=O)c2sccc2n2c(CCC(=O)N3CCN(c4cccc(Cl)c4)CC3)nnc12	0.0%	·	0.8%	·	·
c1ccc(-n2cnc3cc(NCc4ccncc4)ccc32)cc1	23.9µM*	21.6%	-96.1%	23.0%	?
CCc1ccccc1NC(=O)c1cnc(N2CCCCC2)c2ccccc12	-4.5%	·	·	·	·
O=C(NCCCN1CCN(c2cccc(Cl)c2)CC1)c1ccc2nc(Cc3ccccc3)oc2c1	-1.3%	·	·	·	·
O=C(Nc1ccccc1)c1cccc(N2CCCS2(=O)=O)c1	-15.8%	·	·	·	·
CCCc1ccc(-c2cc(C(=O)N3CCN(c4ccccn4)CC3)c3ccccc3n2)cc1	0.107µM*	?	·	·	?
SMILES	FLuc modulator	NPC1 prom act	SMN2 splice up	KinaseGlo FLuc	Rab9 prom act
COc1cccc(-c2cc(C(=O)Nc3cccnc3)c3ccccc3n2)c1	26.9µM*	-0.2%	·	·	3.8%
CCN(CC)c1ccc(/C=C/C(=O)C2C(=O)C=C(C)OC2=O)cc1 (stereo not drawn)	8.49µM*	1.58µM*	?	?	2.82µM*
CCC1(c2ccc(Cl)cc2)NC(=S)N(c2ccc(C)cc2)N1 (stereo not drawn)	16.9µM*	7.1%	-54.7%	1.9%	18.8%
Cc1cc(C)c(OCCOCCn2c(-c3ccc(Cl)cc3)nc3ccccc3c2=O)c(C)c1	-2.8%	·	1.4%	·	·
CC(C)(C)OC(=O)NCCC(=O)N/N=C/c1ccc2ncccc2c1	?	-2.4%	·	·	17.8%
C=C1c2ccccc2O[C@H](C(=O)OCC)[C@@H]1CCC(C)C (tested in a mixture with another compound)	·	·	·	-1.9%[39.9 µM]	·
CCOC(=O)Cc1csc(NC(=O)Nc2ccc(Cl)cc2)n1	6.01µM*	-6.2%	·	·	-7.0%
CCc1ccc(NC2=NCC(c3ccccc3)S2)cc1 (stereo not drawn)	7.57µM*	?	14.1µM*	0.8%	?
COc1cccc(NC(=O)Nc2ccccc2C(N)=O)c1	21.3µM*	-2.1%	21.6%	-25.5%	-5.5%
O=C(COc1ccc(Cl)cc1Cl)Nc1ccc(-c2ccc(N3CCOCC3)nn2)cc1	1.9%	?	·	·	?
CC(=O)Nc1ccc2c(c1)ncn2-c1ccccc1	10.7µM*	2.82µM*	·	·	1.41µM*
O=C(Cc1cccs1)Nc1ccc(-c2nc3ccccc3[nH]2)cc1	1.51µM*	1.78µM*	17.8µM*	-18.1%	1.58µM*
Cc1cc(-c2nnc(CSc3nnc(NC(=O)c4ccc(C(C)(C)C)cc4)s3)o2)ccc1[N+](=O)[O-]	1.69µM*	2.51µM*	·	·	?
O=C(Nc1ccc2oc(-c3ccccc3F)nc2c1)c1ccccc1F	4.78µM*	2.24µM*	·	·	3.55µM*
CC(=O)Nc1cccc(C(=O)N/N=C/c2ccccc2F)c1	1.35µM*	3.16µM*	?	?	0.794µM*
CC(C)(C)c1ccc(/C=C/C(=O)N2CCCCC2)cc1	6.75µM*	3.98µM*	12.6µM*	-3.3%	1.58µM*
CCOc1ccc2nc(N3CCCC(C(=O)Nc4cc(Cl)c(OC)cc4OC)C3)sc2c1 (stereo not drawn)	2.69µM*	·	?	·	·
O=C(CSc1nnc(NC(=O)c2ccccc2F)s1)NC1CCCC1	10.7µM*	?	·	·	3.16µM*
Cc1ccc(CNC(=O)Cn2ccn(-c3ccc(F)c(F)c3)c(=O)c2=O)cc1	-1.8%	·	·	·	·
COc1ccc(-c2nnn(Cc3ccccc3)n2)cc1	21.3µM*	?	·	·	3.16µM*
Cc1cc(NC(=O)c2nn(C)c(C)c2Br)no1	?	?	·	·	2.82µM*
Cc1ccc(CSc2nnc(SCC(=O)N/N=C/C=C/c3ccccc3[N+](=O)[O-])s2)cc1	1.35µM*	-3.6%	-44.7%	-4.1%	-4.5%
O=C(Nc1nc2ccc(S(=O)(=O)N3CCCC3)cc2s1)c1ccco1	?	2.6%	3.5%	6.7%	9.3%
CCN1CCc2nc3sc(C(=O)c4ccc(F)cc4)c(N)c3cc2C1	-1.8%	·	·	·	·
Cc1ccc(Nc2ncnc3c2oc2ccccc23)cc1	3.38µM*	2.51µM*	12.6µM*	-1.9%	2µM*
Cc1cc(/C=C(\C#N)C(=O)NCc2cccs2)c(C)n1-c1ccccc1F	2.13µM*	3.55µM*	-29.3%	-1.1%	3.55µM*
O=C1C(=O)c2ccccc2C(O)=C1c1ccccc1F	?	7.6%	·	·	14.2%
CC(=O)c1ccc(NC(=O)c2ccc(C)c(Br)c2)cc1	6.01µM*	2.51µM*	11.2µM*	-1.1%	0.794µM*
COc1ccc(C)cc1NC(=O)CN(c1cc(C(F)(F)F)ccc1Cl)S(C)(=O)=O	-9.3%	·	-10.4%	·	·
Cc1ccccc1CSc1nc2cccnc2n1Cc1ccc(C(=O)NC2CC2)cc1	6.01µM*	·	·	·	·

Screens: PubChem, National Center for Advancing Translational Sciences (NCATS)
